Only a selection was taken, and hits are over-represented in it overall.
Pf Dd2 inh: qHTS Primary assay for Inhibitors of Plasmodium falciparum Dd2 growth in vitro; P. falciparum Dd2 growth, SYBR Green, 72 h; Potency, µM (doses to about 28.9 µM), hits mostly inhibitors; hit rate 4.3% among 120,000; AID 1347417, 2020; active = well fitted inhibition curve with a large enough effect; note: nearly all actives have a fitted effect of over 65% in size
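Readout: SYBR Green fluorescence, 485 nm excitation, 535 nm emission, after ~16 h lysis at 37C. Before that, Dd2-infected red cells (2.5% hematocrit) grew 72 h with compound, 29 uM top final concentration.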
Of the large screens only hits and unclear results are named; the others gave an inactive call.

O=C(c1cccc2nccnc12)N1CCC2(CC1)CC(N1CCCC1)CCO2 (stereo not drawn)	none
CCOc1ccc(C(=O)N2C[C@@H](COC)[C@H](C(N)=O)C2)cc1	none
CCN(CC)C(=O)[C@@H](C)C1CC[C@@]2(C)Cc3sc(Nc4c(Cl)cccc4Cl)nc3[C@@H](C)[C@@H]2[C@H]1O (stereo partly drawn)	Pf Dd2 inh 12.6µM
O=C(Nc1ccc(-c2nnc3n2CCCC3)cc1)c1nccc2ccccc12	none
CCCNC(=O)N1CCCCC1c1noc(COc2ccc(C)cc2)n1 (stereo not drawn)	none
Cn1c(=O)c2c(nc(SCC(=O)Nc3ccc(OC(F)(F)F)cc3)n2Cc2cccc(C(F)(F)F)c2)n(C)c1=O	Pf Dd2 inh 11µM
Cn1ncc2c(C(=O)NCCc3ccc(Cl)cc3)cc(-c3ccc([S+](C)(=O)[O-])cc3)nc21	none
O=C(Cc1ccccc1)N1Cc2ccccc2CC2(CCCN2Cc2ccncc2)C1 (stereo not drawn)	Pf Dd2 inh 8.9µM
O=C(O)c1cccc2c1CCN2C(=O)Nc1ccc(F)cc1	none
Cc1nc([C@@H]2CN(C(=O)C(C)(C)C)C[C@H]2C(N)=O)n[nH]1	none
CCc1cccc2c(C(CC(=O)NCCc3ccc(OC)c(OC)c3)c3cccc(OC)c3)c[nH]c12 (stereo not drawn)	none
COCCNC(=O)[C@H]1C[C@H](Oc2ccccc2)CN1C(=O)Nc1ccccc1	none
Cc1cccc(OC[C@H]2C[C@@H](N(C)C)[C@H](O)[C@@H]2O)n1	none
COc1ccc(-c2nccc3c(=O)cc(N(C)C)oc23)cn1	none
COC1CN(C2CCN(C(=O)c3cnccn3)CC2)C12CCOCC2 (stereo not drawn)	none
Cn1nccc1C(=O)N1CCC(N2C(=O)C3(CCCCC3)C2c2ccccc2)CC1 (stereo not drawn)	none
CCc1ccc(C2c3c(-c4ccccc4O)n[nH]c3C(=O)N2Cc2ccncc2)cc1 (stereo not drawn)	Pf Dd2 inh 8.9µM
COCCN1C(=O)[C@@H]2C[C@@H](CN2C(=O)c2ccccc2)Oc2ccccc21	none
COc1ccccc1-c1nc2nccc(-c3ccc(Br)s3)n2n1	none
CCCn1cc(C(=O)N2CC[C@@](O)(COC)C(C)(C)C2)c(C)n1	none
Cc1nc(-c2ccccc2)cc([C@H]2CN3CC[C@H]2C[C@@H]3CNC(=O)C(C)(C)C)n1	none
CCC1c2nccn2CCCN1C(=O)CCc1c(C)nn(C)c1C (stereo not drawn)	none
CCOc1ccc(CNC(=O)c2oc3c(c2C)-c2nn(Cc4cccc(Cl)c4)cc2CC3)cc1	Pf Dd2 inh 11µM
Cc1ncsc1CN(C)C1CCc2nn(CC3CC3)c(=O)n2CC1 (stereo not drawn)	none
O=C(NC1CCOC2(CCOCC2)C1)c1csc(Cc2ccccc2)n1 (stereo not drawn)	none
CNC(=O)N1CCCC(c2nc(CCOCC3CCCC3)no2)C1 (stereo not drawn)	none
Cc1ccc(-c2nc(C3CC(=O)N(C4CCCCC4)C3)no2)cc1C (stereo not drawn)	none
CSc1ccc(NC(=O)c2nnn3c2COC(c2ccc(C)cc2)C3)cc1 (stereo not drawn)	none
COc1ccc(NC(=O)N(C)Cc2cccc(C(F)(F)F)c2)cc1	none
COc1ccccc1C(=O)N1CCCCCC1c1nnc(-c2ccccc2)o1 (stereo not drawn)	none
COc1nc2nc(CCc3ccccc3)n(C)c2cc1-c1ccncc1	none
Clc1ccc(-c2cnc([C@@H]3COCCN3CC3CC3)[nH]2)s1	none
COc1ccc(CN2Cc3cc(NC(=O)c4ccc5c(c4)OCO5)ccc3OC(C)C2=O)cc1 (stereo not drawn)	none
c1ccc(CCN2CCNc3cc(NCCN4CCOCC4)ncc3C2)cc1	none
Cc1ccc(-c2onc(C)c2C)cc1S(=O)(=O)N1CCN(c2ccccc2F)CC1	none
O=C(CCc1nnn2c1CN(Cc1ccc(Br)o1)CC2)N1CCCC1	none
O=C(NCc1ccccc1)c1cn(C2CN(C(=O)Nc3ccc4c(c3)OCCO4)C2)nn1	none
Cc1cc(OC2CN(Cc3cccc4ccccc34)C2)ccc1F	none
Cc1ccc(-c2cn3c(n2)sc2cc(C(=O)NCCCN4CCCCC4)ccc23)cc1	Pf Dd2 inh 2.5µM
COc1cc2c(cc1OC1CCCC1)NC(=O)C21CCN(c2nc(C)cc(C)n2)CC1	Pf Dd2 inh 11µM
O=C(c1ccncc1)N1CCC(N2C(=O)C3(CCCC3)C2c2ccccc2)CC1 (stereo not drawn)	none
NC(=O)c1cccc(CN2CCCC23Cc2ccccc2NC3=O)c1 (stereo not drawn)	none
CCc1ccc(NC(=O)CC2C(=O)N(c3ccc(Cl)cc3)C(=O)N2C2CCCC2)cc1 (stereo not drawn)	Pf Dd2 inh 10µM
Cn1cc(CN(C(=O)Nc2ccccc2)C2CCCCC2)c2ccccc21	Pf Dd2 inh 3.2µM
O=C(c1cnccn1)N1CCC(c2nc(C3CCOCC3)no2)CC1	none
Cc1ccc(C(=O)Nc2ccccc2)cc1S(=O)(=O)N1CCCC1	none
CCN1C(=O)COC[C@@H]1[C@H](O)c1ccc(NC(=O)COC)cc1	none
COc1ccc(-c2cc3c(nc2OC)nc(CC2CC2)n3C)cc1	none
CC(=O)N1CCCC2(C1)C(=NC1CCCCC1)NC(=O)N2c1cccnc1 (stereo not drawn)	none
CCOc1ccc(C(=O)NCCn2ccn3nc(-c4ccc(OC)cc4)cc3c2=O)cc1	none
Cc1ccc(Nc2c(-c3ccccn3)nc3ccc(Br)cn23)cc1	none
CCCN1CCNc2cc(Nc3ccccc3)ncc2C1	Pf Dd2 inh 8.9µM
CC(C)Oc1ccc(CN2CCc3nc(N4CCN(C)CC4)[nH]c(=O)c3CC2)cc1	none
COc1ccccc1C(=O)Nc1c(C(=O)N2CCN(c3ccc(F)cc3)CC2)oc2ccccc12	none
O=C(Cc1ccccc1)N1[C@H]2CC[C@@H]1c1cnc(-c3ccccc3)nc1C2	none
O=C(Nc1ccc(Cl)cc1)c1nc2c(o1)CCN(Cc1cnc[nH]1)CC2	none
O=C(Cc1ccccc1)N1CCC[C@H]1c1nc(-c2ccccc2)no1	Pf Dd2 inh 10µM
CC(=O)Nc1ccc(C2(C(=O)NCc3ccc(F)cc3)CCC2)cc1	none
CCN1C(=O)C2(CCN(S(=O)(=O)c3ccc4c(c3)CCC4)CC2)c2ccccc21	none
Cn1c(Cn2cccn2)nnc1C1CC(NC(=O)c2ccsc2)C1 (stereo not drawn)	none
COc1ccc(-c2ccc3nnc(CNC(=O)c4ccccc4Cl)n3n2)cc1	none
CCOc1ccc(C(=O)N[C@@H]2CN(c3ncccn3)C[C@H]2CO)cc1	none
COc1ccc(CCNC(=O)CCn2c(=O)c3ccccc3n(CC(=O)Nc3cc(Cl)ccc3C)c2=O)cc1OC	none
COc1cccc(C2=CC(c3cc(Br)ccc3F)n3nnnc3N2)c1 (stereo not drawn)	none
CCOc1ccc(C(=O)Nc2ccc3c(c2)CCC(=O)N3CC(C)C)cc1	none
Cc1noc(C)c1CC(=O)N1[C@@H]2CC[C@H]1CC(NC(=O)c1ccncc1)C2 (stereo partly drawn)	none
CCOC(=O)C1CCCN(C(=O)CC(c2ccc3c(c2)OCO3)c2cn(CC)c3ccccc23)C1 (stereo not drawn)	Pf Dd2 inh 7.1µM
COc1ccc(Cl)cc1NC(=O)Cn1c(=O)n(CCCC(=O)NCCc2ccc(OC)c(OC)c2)c(=O)c2ccccc21	Pf Dd2 inh 11.2µM
